According to PubChem BioAssay (EPA / NIEHS):
Values joined by “and” are separate entries in the source; they are usually repeats but may differ in a detail not shown here. Equal entries are not always repeated. Results filed as inconclusive are left out. Active and inactive are the calls of the source. The calls were made as follows, unless noted: active = hit-call score of the fitted dose curve at least 0.9, where 1 is the maximum; inconclusive = response in the unintended direction; inactive = score below 0.9.

Columns and labels:
[1] = Tanguay_ZF_120hpf_SNOU_legacy: (Legacy) Oregon State University Tanguay Lab 120 Hour Post-fertilization zebrafish Assay for Snout Malformation (AID 2283637)
Summary of the method: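 Binary brightfield scoring of snout malformation at 120 hpf. Dechorionated 5D wild-type embryos, one per well, static exposure from 6 hpf at 28C, sealed and dark; final DMSO 0.64% (vol/vol), DMSO as baseline; 5uM trimethyltin chloride positive control.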

[2] = Tanguay_ZF_120hpf_JAW_legacy: (Legacy) Oregon State University Tanguay Lab 120 Hour Post-fertilization zebrafish Assay for Jaw Malformation (AID 2283638)
Summary of the method: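 Steps: dechorionate 4 hpf embryos (pronase); plate 1/well at 6 hpf; add test chemical, 0.64% DMSO final; seal, cover, hold at 28C statically to 120 hpf; score jaw defect presence/absence microscopically. Dead embryos not scored.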

[3] = Tanguay_ZF_120hpf_OTIC_legacy: (Legacy) Oregon State University Tanguay Lab 120 Hour Post-fertilization zebrafish Assay for Otic Vesicle Malformation (AID 2283639)
Summary of the method: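 Wild-type zebrafish larvae, whole-embryo exposure from early stage to 120 hpf at 28C. Binary brightfield scoring of otic vesicle morphology, fitted in the positive direction against the DMSO baseline.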

[4] = Tanguay_ZF_120hpf_PE_legacy: (Legacy) Oregon State University Tanguay Lab 120 Hour Post-fertilization zebrafish Assay for Pericardial Edema (AID 2283640)
Summary of the method: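 Embryos from wild-type 5D adults were staged, then dosed in 0.64% DMSO. They were kept sealed in the dark at 28C until 120 hpf. Pericardial edema was then recorded as present or absent.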

[5] = Tanguay_ZF_120hpf_BRAI_legacy: (Legacy) Oregon State University Tanguay Lab 120 Hour Post-fertilization zebrafish Assay for Brain Malformation (AID 2283641)
Summary of the method: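 Wild-type 5D larvae, static waterborne exposure to 120 hpf, 28C, 0.64% v/v DMSO. Brightfield scoring of brain defects, binary; dead embryos excluded. Positive ctrl 5uM trimethyltin chloride.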

[6] = Tanguay_ZF_120hpf_SOMI_legacy: (Legacy) Oregon State University Tanguay Lab 120 Hour Post-fertilization zebrafish Assay for Somite Malformation (AID 2283647)
Summary of the method: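 Read-out: presence or absence of somite malformation in 120 hpf larvae, gain-of-signal relative to DMSO baseline. Embryos lacked chorion (pronase, 4 hpf) and were exposed statically from 6 hpf at 28C; dead larvae not scored.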

[7] = Tanguay_ZF_120hpf_CFIN_legacy: (Legacy) Oregon State University Tanguay Lab 120 Hour Post-fertilization zebrafish Assay for Caudal Fin Malformation (AID 2283649)
Summary of the method: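 Binary presence or absence of caudal fin malformation at 120 hpf, read by brightfield microscopy, with DMSO as baseline. Larvae came from 5D wild-type embryos exposed statically from 6 hpf at 28C after pronase dechorionation.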

[8] = Tanguay_ZF_120hpf_PIG_legacy: (Legacy) Oregon State University Tanguay Lab 120 Hour Post-fertilization zebrafish Assay for Pigmentation Malformation (AID 2283650);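 also: dechorionated Tropical 5D zebrafish embryos exposed singly from 6 to 120 hpf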
Summary of the method: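 Brightfield scoring of pigmentation malformation at 120 hpf, recorded as binary present/absent per larva. Exposure: dechorionated 5D wild-type embryos, one per well, static from 6 hpf at 28C, final DMSO 0.64% (vol/vol). Dead embryos not scored.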

[9] = Tanguay_ZF_120hpf_CIRC_legacy: (Legacy) Oregon State University Tanguay Lab 120 Hour Post-fertilization zebrafish Assay for Circulatory Malformation (AID 2283651)
Summary of the method: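 Binary circulatory-malformation call at 120 hpf via brightfield imaging, relative to DMSO controls. Embryos (5D strain, chorion removed) received static, light-shielded exposure at 28C.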

[10] = Tanguay_ZF_120hpf_SWIM_legacy: (Legacy) Oregon State University Tanguay Lab 120 Hour Post-fertilization zebrafish Assay for Swim Bladder Malformation (AID 2283654);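 also: swim bladder malformation in each larva scored yes or no under brightfield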
Summary of the method: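 Tropical 5D embryos dechorionated at 4 hpf; 1 embryo/well from 6 hpf; static, sealed, dark exposure at 28C until 120 hpf; final DMSO 0.64%; 5uM trimethyltin chloride positive control; swim bladder defect recorded yes/no; dead embryos not scored.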

[11] = Tanguay_ZF_120hpf_TRUN_legacy: (Legacy) Oregon State University Tanguay Lab 120 Hour Post-fertilization zebrafish Assay for Truncated Body (AID 2283655)
Summary of the method: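 Truncated body is recorded as a binary endpoint at 120 hpf by brightfield imaging of wild-type 5D larvae. Exposure runs statically from 6 hpf at 28C with 0.64% DMSO; embryos dying earlier are not scored.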

[12] = Tanguay_ZF_120hpf_NC_legacy: (Legacy) Oregon State University Tanguay Lab 120 Hour Post-fertilization zebrafish Assay for Notochord and Tail Malformation (AID 2283656)
Summary of the method: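 Binary notochord-distortion calls, made by brightfield inspection, form the read-out; activity is fitted in the positive direction against DMSO. Exposure ran statically from 6 to 120 hpf at 28C with 0.64% DMSO.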

[13] = tested on: Thyroperoxidase (TPO), gene 54314; assay: CCTE_Simmons_AUR_rTPO: CCTE's Amplex UltraRed Assay for Thyroperoxidase (TPO) Inhibition, Simmons Lab (AID 2283662);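 also: potency for loss of signal meaning inhibition of peroxidase activity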
Summary of the method: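 Rat thyroid microsomal TPO + 25 uM AUR in 200 mM K phosphate; cpd 5 nM–87.5 uM [final], 8 conc, 0.5% DMSO; 300 uM H2O2 starts rxn; 37C dark 30 min; endpoint FI 544/590 nm; n=3.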

[14] = CCTE_Simmons_CellTiterGLO_HEK293T: Viability Assessment in CCTE's Assays for Thyroperoxidase (TPO) Inhibition, Simmons Lab (AID 2283665);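 as to AC50: cells exposed to compound for 24 h before readout; actives reduce ATP signal below DMSO vehicle meaning cytotoxicity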
Summary of the method: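 ATP depletion measured in HEK293T cells after 24 h dosing (8 concentrations, 5 nM–87.5 uM final; DMSO 0.5%) using CellTiter-Glo luminescence; curves fit for loss of signal against DMSO baseline.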

[15] = Tanguay_ZF_120hpf_PFIN_legacy: (Legacy) Oregon State University Tanguay Lab 120 Hour Post-fertilization zebrafish Assay for Pectoral Fin Malformation (AID 2283648);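 also: each larva judged yes or no for fin defect by brightfield with dead larvae skipped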
Summary of the method: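 Binary pectoral fin malformation call at 120 hpf by brightfield microscopy; 5D wild-type zebrafish, chorion removed at 4 hpf, one embryo per well from 6 hpf, static exposure at 28C; DMSO (0.64% final) as baseline.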

[16] = Tanguay_ZF_120hpf_TR_legacy: (Legacy) Oregon State University Tanguay Lab 120 Hour Post-fertilization zebrafish Assay for Touch Response (AID 2283667)
Summary of the method: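 Binary touch-response call at 120 hpf, analysed as gain of signal versus DMSO baseline. Wild-type 5D larvae, static exposure at 28C, 0.64% DMSO final; 5uM trimethyltin chloride as positive control.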

[17] = read-out: kallikrein-3 (KLK3), KLK3 (gene 354); assay: LTEA_HepaRG_KLK3: Life Technologies and Expression Analysis (LTEA) Assay for kallikrein-3 (KLK3) using HepaRG (AID 2283652; active = hit-call score of the fitted dose curve at least 0.9, where 1 is the maximum; inactive = score below 0.9); conditions: mRNA level, 48 h; actives raise or lower the signal
Summary of the method: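 KLK3 transcript levels were measured by TaqMan qRT-PCR with normalisation to three housekeeping genes. HepaRG cultures received chemicals for 48 h at up to 100 uM (half-log, 8 points, 0.5% DMSO vehicle), fitted in both directions against DMSO.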

[18] = read-out: solute carrier (SLC22A6), SLC22A6 (gene 9356); assay: LTEA_HepaRG_SLC22A6: Life Technologies and Expression Analysis (LTEA) Assay for solute carrier (SLC22A6) using HepaRG (AID 2283653; active = hit-call score of the fitted dose curve at least 0.9, where 1 is the maximum; inactive = score below 0.9); conditions: mRNA level, 48 h; actives raise or lower the signal
Summary of the method: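 Read-out is SLC22A6 transcript level by qRT-PCR, normalised to three housekeeping genes and fitted for gain or loss relative to 0.5% DMSO vehicle. Human HepaRG cells received chemicals at up to 100 uM for 48 h.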

[19] = read-out: solute carrier (SLC10A1), SLC10A1 (gene 6554); assay: LTEA_HepaRG_SLC10A1: Life Technologies and Expression Analysis (LTEA) Assay for solute carrier (SLC10A1) using HepaRG (AID 2283657; active = hit-call score of the fitted dose curve at least 0.9, where 1 is the maximum; inactive = score below 0.9); conditions: mRNA level, 48 h; actives raise or lower the signal
Summary of the method: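 HepaRG, 48 h exposure, 8-pt half-log curve from 100 uM in 0.5% DMSO, duplicates. Read-out: TaqMan qRT-PCR of SLC10A1 mRNA, normalized to three housekeeping genes. Gain/loss fit vs DMSO baseline.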

[20] = read-out: matrix metalloproteinase-1 (MMP1), MMP1 (gene 4312); assay: LTEA_HepaRG_MMP1: Life Technologies and Expression Analysis (LTEA) Assay for matrix metalloproteinase-1 (MMP1) using HepaRG (AID 2283658; active = hit-call score of the fitted dose curve at least 0.9, where 1 is the maximum; inactive = score below 0.9); conditions: mRNA level, 48 h; actives raise or lower the signal
Summary of the method: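 HepaRG, ~100,000 cells/well, 48 h pre-culture; serum-free induction medium; test chemical 8 conc (max 100 uM, half-log), duplicate, 48 h; 0.5% DMSO; qRT-PCR MMP1, housekeeping-normalized; gain/loss fit vs DMSO.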

Measured: AC50

CC(C)=CCCC(C)=CC=O
active: [13] 43.8 µM
inactive: [1] | [2] | [3] | [4] | [5] | [6] | [7] | [8] | [9] | [10] | [11] | [12] | [14]

CNS(=O)(=O)c1cc(C(=O)N2CCC(CCN3C4CCC3CC(n3c(C)nc5ccccc53)C4)(c3cccc(F)c3)CC2)c(Cl)cc1F (stereo not given)
inactive: [1] | [2] | [3] | [4] | [5] | [6] | [15] | [8] | [11] | [12] | [16]

C1N2CN3CN1CN(C2)C3
inactive: [1] | [2] | [3] | [4] | [5] | [6] | [15] | [7] | [9] | [10] | [12] | [16]

CC(C)(O)c1coc(S(=O)(=O)NC(=O)Nc2c3c(cc4c2CCC4)CCC3)c1
inactive: [1] | [2] | [3] | [4] | [5] | [6] | [15] | [7] | [8] | [9] | [11] | [16]
active: [13] 7.6 µM | [14] 22.4 µM

CCCCCCCCCCCCCCCO
inactive: [1] | [2] | [3] | [4] | [5] | [15] | [7] | [8] | [9] | [10] | [11] | [12] | [16]

O=C(O)c1cccc(N(Cc2cccnc2)c2ccc(OC(F)F)c(OC(F)F)c2)c1
active: [13] 31.2 µM
inactive: [1] | [2] | [3] | [4] | [5] | [6] | [15] | [7] | [9] | [10] | [11] | [12] | [14] | [16]

CC(C)c1cccc(C(C)C)c1N1C(=O)c2ccc(O)cc2C1=O
inactive: [1] | [2] | [3] | [4] | [5] | [15] | [7] | [9] | [17] | [18] | [10] | [20] | [16]
active: [19] 78.7 µM

CC1(C)C(=O)N(Br)C(=O)N1Br
inactive: [1] | [2] | [4] | [5] | [6] | [15] | [7] | [8] | [9] | [12] | [16]

Cc1ccc(S(=O)(=O)O)cc1C
inactive: [1] | [2] | [3] | [5] | [6] | [15] | [7] | [9] | [11] | [12] | [16]

O=C1CCC(N2C(=O)c3ccccc3C2=O)C(=O)N1 (stereo not given)
inactive: [1] | [3] | [15] | [7] | [8] | [9] | [11] | [12]

Cn1cnc([N+](=O)[O-])c1Sc1ncnc2nc[nH]c12
active: [13] 30.4 µM | [14] 1.09 µM
inactive: [1] | [2] | [3] | [6] | [7] | [9] | [11] | [12] | [16]

CC(C)CC(C)(O)C#CC(C)(O)CC(C)C (stereo not given)
inactive: [2] | [3] | [4] | [5] | [12] | [16]

CCc1cc(SCc2sc(-c3ccc(C(F)(F)F)cc3)nc2CN2CCN(c3ccc(OC)cc3)CC2)ccc1OCC(=O)O
inactive: [1] | [2] | [4] | [5] | [6] | [7] | [8] | [9] | [11] | [12] | [16]

CC[C@H](C)C(=O)O[C@H]1C[C@@H](C)C=C2C=C[C@H](C)[C@H](CC[C@@H]3C[C@@H](O)CC(=O)O3)[C@H]21
inactive: [1] | [2] | [3] | [4] | [6] | [15] | [7] | [8] | [9] | [11] | [12] | [14] | [16]
active: [13] 40.3 µM and 43.8 µM

CC(O)CN(CCN(CC(C)O)CC(C)O)CC(C)O (stereo not given)
inactive: [1] | [3] | [4] | [5] | [6] | [15] | [7] | [8] | [9] | [10] | [11] | [16]

CC[C@H]1CC[C@H](NCc2cc3c(cc2OC)[C@H]2C[C@H]2C(=O)N3C)[C@H](c2ccccc2)N1
inactive: [1] | [2] | [3] | [4] | [6] | [15] | [7] | [8] | [11] | [12] | [16]

C=CCCCCCCCCC(=O)O
inactive: [1] | [2] | [4] | [5] | [6] | [15] | [7] | [8] | [9] | [10] | [11] | [12] | [16]

CN(C)c1ccc(Cc2ccc(N(C)C)cc2)cc1
inactive: [1] | [2] | [4] | [5] | [6] | [15] | [7] | [8] | [9] | [10] | [11] | [16]
active: [13] 12 µM | [14] 22.3 µM

Nc1nc2ncc(CNc3ccc(C(=O)N[C@@H](CCC(=O)O)C(=O)O)cc3)nc2c(=O)[nH]1
inactive: [1] | [2] | [3] | [4] | [7] | [8] | [9] | [11] | [14]
active: [13] 20.5 µM
